Among the data in the supplement of paper PMC12819154, “High-throughput peptide-centric local stability assay extends protein–ligand identification to membrane proteins, tissues and bacteria” (Nature Structural & Molecular Biology, 2025) are log2 fold change values, retold here.

Sequence of UniProt Q9EQC1 (Q9EQC1 whole entry): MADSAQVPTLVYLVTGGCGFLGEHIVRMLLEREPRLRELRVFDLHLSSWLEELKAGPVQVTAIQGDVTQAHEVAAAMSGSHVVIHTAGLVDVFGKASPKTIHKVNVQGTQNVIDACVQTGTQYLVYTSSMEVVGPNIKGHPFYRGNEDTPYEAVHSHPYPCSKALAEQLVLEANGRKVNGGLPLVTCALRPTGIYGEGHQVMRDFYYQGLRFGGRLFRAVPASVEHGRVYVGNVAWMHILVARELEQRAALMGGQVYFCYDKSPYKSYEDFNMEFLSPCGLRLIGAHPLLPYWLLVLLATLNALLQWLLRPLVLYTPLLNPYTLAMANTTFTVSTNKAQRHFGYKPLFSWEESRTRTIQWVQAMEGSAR
Sequence of UniProt O89079 (O89079 whole entry): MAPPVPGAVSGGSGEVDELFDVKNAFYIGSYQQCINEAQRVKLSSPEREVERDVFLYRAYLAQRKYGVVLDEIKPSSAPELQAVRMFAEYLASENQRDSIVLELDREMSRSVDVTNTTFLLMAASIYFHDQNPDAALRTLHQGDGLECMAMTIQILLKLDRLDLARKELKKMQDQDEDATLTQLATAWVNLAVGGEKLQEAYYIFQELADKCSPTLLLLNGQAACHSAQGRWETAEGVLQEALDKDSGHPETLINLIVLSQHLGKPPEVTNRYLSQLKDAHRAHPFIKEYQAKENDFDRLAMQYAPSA
Sequence of UniProt P34928 (P34928 whole entry): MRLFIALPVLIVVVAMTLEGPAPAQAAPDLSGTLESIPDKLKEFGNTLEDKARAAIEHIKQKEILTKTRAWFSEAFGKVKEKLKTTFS
Sequence of UniProt A2ALW5 (A2ALW5 whole entry): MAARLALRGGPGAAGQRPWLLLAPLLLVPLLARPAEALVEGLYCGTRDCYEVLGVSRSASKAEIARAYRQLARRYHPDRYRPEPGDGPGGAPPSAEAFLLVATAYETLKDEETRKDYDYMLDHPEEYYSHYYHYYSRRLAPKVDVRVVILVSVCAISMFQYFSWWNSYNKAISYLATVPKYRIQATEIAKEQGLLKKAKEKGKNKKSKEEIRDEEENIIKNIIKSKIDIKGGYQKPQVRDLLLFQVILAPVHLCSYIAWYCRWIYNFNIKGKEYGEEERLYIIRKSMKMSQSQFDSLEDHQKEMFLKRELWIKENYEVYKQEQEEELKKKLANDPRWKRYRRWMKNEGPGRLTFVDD
Sequence of UniProt O54785 (O54785 whole entry): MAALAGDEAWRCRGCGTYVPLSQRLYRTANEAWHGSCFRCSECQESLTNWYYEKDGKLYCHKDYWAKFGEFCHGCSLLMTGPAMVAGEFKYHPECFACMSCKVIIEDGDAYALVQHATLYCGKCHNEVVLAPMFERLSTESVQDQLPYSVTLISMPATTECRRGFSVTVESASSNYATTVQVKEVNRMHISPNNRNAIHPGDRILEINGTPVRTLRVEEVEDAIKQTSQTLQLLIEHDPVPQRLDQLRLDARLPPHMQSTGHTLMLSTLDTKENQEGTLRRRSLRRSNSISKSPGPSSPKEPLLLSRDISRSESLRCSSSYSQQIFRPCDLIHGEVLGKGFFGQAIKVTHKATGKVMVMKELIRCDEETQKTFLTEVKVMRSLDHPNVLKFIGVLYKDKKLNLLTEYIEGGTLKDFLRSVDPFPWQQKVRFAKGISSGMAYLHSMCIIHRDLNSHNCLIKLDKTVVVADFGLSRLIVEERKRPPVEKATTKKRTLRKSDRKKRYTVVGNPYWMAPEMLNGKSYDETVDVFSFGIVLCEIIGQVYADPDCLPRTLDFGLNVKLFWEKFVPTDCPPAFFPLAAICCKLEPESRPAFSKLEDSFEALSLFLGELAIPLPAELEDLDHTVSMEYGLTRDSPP
Sequence of UniProt Q8VDU5 (Q8VDU5 whole entry): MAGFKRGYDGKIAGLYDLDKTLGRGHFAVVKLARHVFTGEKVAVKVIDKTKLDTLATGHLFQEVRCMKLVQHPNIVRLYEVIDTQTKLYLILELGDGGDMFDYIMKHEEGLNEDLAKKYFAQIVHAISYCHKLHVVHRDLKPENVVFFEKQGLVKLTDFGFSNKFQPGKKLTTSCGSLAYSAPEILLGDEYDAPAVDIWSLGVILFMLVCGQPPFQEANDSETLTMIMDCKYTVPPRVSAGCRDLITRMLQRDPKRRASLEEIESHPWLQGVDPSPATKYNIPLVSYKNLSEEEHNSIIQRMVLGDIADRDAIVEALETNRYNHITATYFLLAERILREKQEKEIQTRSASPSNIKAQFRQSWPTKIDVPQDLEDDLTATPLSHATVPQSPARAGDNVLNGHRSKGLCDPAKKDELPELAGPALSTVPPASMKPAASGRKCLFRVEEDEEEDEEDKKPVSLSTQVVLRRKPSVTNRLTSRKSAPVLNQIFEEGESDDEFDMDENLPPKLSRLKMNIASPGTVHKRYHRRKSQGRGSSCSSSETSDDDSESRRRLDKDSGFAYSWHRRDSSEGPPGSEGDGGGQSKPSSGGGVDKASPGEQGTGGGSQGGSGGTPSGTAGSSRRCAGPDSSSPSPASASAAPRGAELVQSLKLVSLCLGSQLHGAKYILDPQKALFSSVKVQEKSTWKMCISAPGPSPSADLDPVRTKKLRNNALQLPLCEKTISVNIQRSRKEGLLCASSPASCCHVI
Sequence of UniProt Q9DCN1 (Q9DCN1 whole entry): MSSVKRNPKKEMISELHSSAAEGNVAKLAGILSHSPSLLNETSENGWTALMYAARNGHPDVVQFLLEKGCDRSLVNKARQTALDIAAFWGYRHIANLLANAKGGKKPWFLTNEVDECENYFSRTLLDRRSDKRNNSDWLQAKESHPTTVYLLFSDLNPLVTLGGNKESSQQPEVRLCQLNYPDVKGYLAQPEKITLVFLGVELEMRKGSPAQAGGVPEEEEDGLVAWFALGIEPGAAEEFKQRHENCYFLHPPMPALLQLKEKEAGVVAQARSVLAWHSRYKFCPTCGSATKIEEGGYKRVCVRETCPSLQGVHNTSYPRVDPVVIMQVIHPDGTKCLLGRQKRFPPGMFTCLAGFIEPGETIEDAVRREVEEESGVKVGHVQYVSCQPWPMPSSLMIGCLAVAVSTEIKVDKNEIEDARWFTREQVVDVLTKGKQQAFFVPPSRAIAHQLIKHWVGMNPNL
Sequence of UniProt Q6PDN3 (Q6PDN3 whole entry): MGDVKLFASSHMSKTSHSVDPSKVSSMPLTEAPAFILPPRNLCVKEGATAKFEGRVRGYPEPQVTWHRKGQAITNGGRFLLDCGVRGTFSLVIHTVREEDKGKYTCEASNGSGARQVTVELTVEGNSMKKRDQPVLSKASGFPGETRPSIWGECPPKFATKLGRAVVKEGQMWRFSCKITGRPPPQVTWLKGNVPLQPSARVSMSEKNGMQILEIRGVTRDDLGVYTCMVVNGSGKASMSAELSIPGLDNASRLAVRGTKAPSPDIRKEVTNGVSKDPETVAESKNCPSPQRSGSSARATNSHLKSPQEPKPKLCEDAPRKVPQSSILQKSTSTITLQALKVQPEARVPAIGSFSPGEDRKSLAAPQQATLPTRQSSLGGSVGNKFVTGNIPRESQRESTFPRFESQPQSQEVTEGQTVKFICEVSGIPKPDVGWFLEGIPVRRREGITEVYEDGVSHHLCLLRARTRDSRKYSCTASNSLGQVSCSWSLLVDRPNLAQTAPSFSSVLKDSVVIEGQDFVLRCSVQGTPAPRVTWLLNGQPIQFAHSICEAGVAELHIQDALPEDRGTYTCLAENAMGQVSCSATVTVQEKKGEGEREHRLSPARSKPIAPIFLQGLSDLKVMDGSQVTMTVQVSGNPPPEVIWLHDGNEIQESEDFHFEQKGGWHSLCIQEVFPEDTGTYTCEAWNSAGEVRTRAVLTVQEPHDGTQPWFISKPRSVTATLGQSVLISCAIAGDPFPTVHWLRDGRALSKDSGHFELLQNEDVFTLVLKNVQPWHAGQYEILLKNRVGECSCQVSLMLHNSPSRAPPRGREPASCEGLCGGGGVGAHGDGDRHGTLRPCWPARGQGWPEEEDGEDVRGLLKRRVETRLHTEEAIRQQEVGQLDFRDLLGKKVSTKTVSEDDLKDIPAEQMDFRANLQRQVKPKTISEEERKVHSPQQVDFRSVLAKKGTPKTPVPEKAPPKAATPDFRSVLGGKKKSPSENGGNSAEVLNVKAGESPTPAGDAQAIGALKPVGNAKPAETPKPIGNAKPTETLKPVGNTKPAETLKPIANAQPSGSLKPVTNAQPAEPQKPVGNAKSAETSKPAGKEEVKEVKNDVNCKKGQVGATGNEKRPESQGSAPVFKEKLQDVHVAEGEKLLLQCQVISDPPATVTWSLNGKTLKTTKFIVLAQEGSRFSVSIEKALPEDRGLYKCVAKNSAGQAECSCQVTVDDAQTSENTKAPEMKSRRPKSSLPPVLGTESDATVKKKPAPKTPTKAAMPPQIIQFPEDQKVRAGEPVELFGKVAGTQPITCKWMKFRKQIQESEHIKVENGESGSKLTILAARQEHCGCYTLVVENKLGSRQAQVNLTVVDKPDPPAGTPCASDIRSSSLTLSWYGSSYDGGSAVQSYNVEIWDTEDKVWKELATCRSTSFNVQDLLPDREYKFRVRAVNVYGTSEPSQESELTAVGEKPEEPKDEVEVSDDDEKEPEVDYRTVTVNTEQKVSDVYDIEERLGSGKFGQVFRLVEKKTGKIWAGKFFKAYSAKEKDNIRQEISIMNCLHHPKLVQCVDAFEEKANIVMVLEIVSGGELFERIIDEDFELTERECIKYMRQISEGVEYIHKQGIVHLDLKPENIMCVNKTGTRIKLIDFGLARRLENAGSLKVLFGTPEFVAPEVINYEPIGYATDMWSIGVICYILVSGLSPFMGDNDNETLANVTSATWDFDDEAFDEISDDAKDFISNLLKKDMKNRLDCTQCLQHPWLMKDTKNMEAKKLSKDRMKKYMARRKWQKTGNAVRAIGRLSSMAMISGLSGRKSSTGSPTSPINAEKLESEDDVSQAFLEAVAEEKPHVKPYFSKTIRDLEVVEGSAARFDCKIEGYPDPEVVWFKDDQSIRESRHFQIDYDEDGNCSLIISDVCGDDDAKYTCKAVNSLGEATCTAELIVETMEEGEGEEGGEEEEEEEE

Compound in the test: CN[C@@H]1C[C@H]2O[C@@](C)([C@@H]1OC)n1c3ccccc3c3c4c(c5c6ccccc6n2c5c31)C(=O)NC4 [staurosporine]
Nature of the test: log2 fold change of tryptic peptide abundance, ligand vs vehicle (limited proteolysis) (log2 ratio); higher = more trypsin-susceptible (destabilized). To be noted: ligand concentration: 20 uM; sample: mouse liver crude lysate; replicate design: treated separately.
For the target “UniProt Q8BZ09 (peptide sequence: IQGPQPVPGEIK, peptide start residue: 234)”, the log2 fold change worked out at 0.534.
As to “UniProt P11440 (peptide sequence: IGEGTYGVVYK, peptide start residue: 10)”, the log2 fold change was -2.03.
The result for “UniProt Q9ERE3 (peptide sequence: PTDFDFLK, peptide start residue: 32)” reads -2.47; that for “UniProt Q64464 (peptide sequence: ALLSPTFTSGR, peptide start residue: 131)”, -0.724; that for “UniProt Q922S4 (peptide sequence: AMGNRPMEMMDR, peptide start residue: 838)”, 0.447.
Take “UniProt P35917 (peptide sequence: VLGHGAFGK, peptide start residue: 850)”: the log2 fold change was found to be 1.38.
The result for “UniProt Q9DCN1 (peptide sequence: AIAHQLIK, peptide start residue: 446)” reads -0.997.
As to “UniProt O35469 (peptide sequence: QTILDVNLK, peptide start residue: 95)”, the log2 fold change was -0.227.
The result for “UniProt Q8BK48 (peptide sequence: DFRPPYVK, peptide start residue: 447)” reads -1.1; that for “UniProt Q920L1 (peptide sequence: VAPLVQSLCAK, peptide start residue: 402)”, 0.439.
Take “UniProt Q3UYH7 (peptide sequence: SLLEGLLQR, peptide start residue: 423)”: the log2 fold change is -0.733.
The result for “UniProt Q9EQC1 (peptide sequence: DFYYQGLR, peptide start residue: 204)” reads -0.862.
The result for “UniProt Q8BX94 (peptide sequence: TALPAPMFTR, peptide start residue: 62)” reads 0.84; that for “UniProt Q6P4S6 (peptide sequence: LIAECQQLKEER, peptide start residue: 329)”, -1.43; that for “UniProt Q9DBG5 (peptide sequence: VGQMVISGVDR, peptide start residue: 185)”, 0.534.
Take “UniProt P09103 (peptide sequence: EADDIVNWLKK, peptide start residue: 123)”: the log2 fold change came to 0.314.
The result for “UniProt Q99KG5 (peptide sequence: VLYYMEK, peptide start residue: 347)” reads -0.236; that for “UniProt Q9CRD0 (peptide sequence: FKKLENSPLGEALR, peptide start residue: 102)”, 0.663; that for “UniProt Q80ZW0 (peptide sequence: YSLLAEIGR, peptide start residue: 207)”, -0.855.
For “UniProt A2ALW5 (peptide sequence: WIYNFNIK, peptide start residue: 263)”, the log2 fold change is 0.844.
The result for “UniProt Q8R1Z9 (peptide sequence: LSCNHVFHEFCIR, peptide start residue: 249)” reads 1.08; that for “UniProt O54785 (peptide sequence: GFFGQAIK, peptide start residue: 340)”, -0.88; that for “UniProt P24456 (peptide sequence: RVQQEIDAVIGQVR, peptide start residue: 333)”, -0.553.
The result for “UniProt Q6PDN3 (peptide sequence: VSDVYDIEER, peptide start residue: 1482)” reads -1.2; that for “UniProt O89079 (peptide sequence: KYGVVLDEIKPSSAPELQAVR, peptide start residue: 65)”, -0.856.
In the case of “UniProt P97864 (peptide sequence: LFFIQACR, peptide start residue: 180)”, the log2 fold change was -0.485.
As to “UniProt P24788 (peptide sequence: YLPALQGCR, peptide start residue: 414)”, the log2 fold change was -0.33.
Turning to “UniProt P31324 (peptide sequence: LKVVDVIGTK, peptide start residue: 284)”, the log2 fold change is 1.51.
The result for “UniProt P41216 (peptide sequence: WLLDFASK, peptide start residue: 389)” reads 0.328; that for “UniProt O88451 (peptide sequence: LWDQTSSEVK, peptide start residue: 225)”, -0.709.
Turning to “UniProt P13516 (peptide sequence: TVPLHLEEDIRPEMK, peptide start residue: 33)”, the log2 fold change was found to be 0.245.
Consider “UniProt P34928 (peptide sequence: AWFSEAFGK, peptide start residue: 70)”, for which the log2 fold change was 0.496.
The result for “UniProt Q9JI10 (peptide sequence: AGNILLNTEGHAK, peptide start residue: 149)” reads -3.04; that for “UniProt O54781 (peptide sequence: HFTEDIQTR, peptide start residue: 500)”, -1.82; that for “UniProt Q7TMY8 (peptide sequence: HLGYTLCK, peptide start residue: 3630)”, 0.491.
On to “UniProt Q8JZU2 (peptide sequence: FIHDQTSSNPK, peptide start residue: 150)”, for which the log2 fold change was determined as 0.438.
The result for “UniProt Q8VDU5 (peptide sequence: IAGLYDLDKTLGR, peptide start residue: 12)” reads -1.42; that for “UniProt P22907 (peptide sequence: ELENALEKNEVDLVVHSLK, peptide start residue: 80)”, -0.802.
